In the library only some 0.51% were active in any assay of this set; here they are far more common.
pCIP destab: lowers stability of the mouse p/CIP coactivator protein; Q05BA5; F442A p/CIP-EGFP cells, EGFP fluorescence, 16 h; decrease of EGFP signal, % at 10 µM; 290,000 compounds, 0.01% hits;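 active means EGFP signal decrease of at least 30% at 10 µM or well 3 SD below plate mean, unless failing retest; inactive means the rest, including hits failing retest or dose response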
Target sequence (Q05BA5 1-1403): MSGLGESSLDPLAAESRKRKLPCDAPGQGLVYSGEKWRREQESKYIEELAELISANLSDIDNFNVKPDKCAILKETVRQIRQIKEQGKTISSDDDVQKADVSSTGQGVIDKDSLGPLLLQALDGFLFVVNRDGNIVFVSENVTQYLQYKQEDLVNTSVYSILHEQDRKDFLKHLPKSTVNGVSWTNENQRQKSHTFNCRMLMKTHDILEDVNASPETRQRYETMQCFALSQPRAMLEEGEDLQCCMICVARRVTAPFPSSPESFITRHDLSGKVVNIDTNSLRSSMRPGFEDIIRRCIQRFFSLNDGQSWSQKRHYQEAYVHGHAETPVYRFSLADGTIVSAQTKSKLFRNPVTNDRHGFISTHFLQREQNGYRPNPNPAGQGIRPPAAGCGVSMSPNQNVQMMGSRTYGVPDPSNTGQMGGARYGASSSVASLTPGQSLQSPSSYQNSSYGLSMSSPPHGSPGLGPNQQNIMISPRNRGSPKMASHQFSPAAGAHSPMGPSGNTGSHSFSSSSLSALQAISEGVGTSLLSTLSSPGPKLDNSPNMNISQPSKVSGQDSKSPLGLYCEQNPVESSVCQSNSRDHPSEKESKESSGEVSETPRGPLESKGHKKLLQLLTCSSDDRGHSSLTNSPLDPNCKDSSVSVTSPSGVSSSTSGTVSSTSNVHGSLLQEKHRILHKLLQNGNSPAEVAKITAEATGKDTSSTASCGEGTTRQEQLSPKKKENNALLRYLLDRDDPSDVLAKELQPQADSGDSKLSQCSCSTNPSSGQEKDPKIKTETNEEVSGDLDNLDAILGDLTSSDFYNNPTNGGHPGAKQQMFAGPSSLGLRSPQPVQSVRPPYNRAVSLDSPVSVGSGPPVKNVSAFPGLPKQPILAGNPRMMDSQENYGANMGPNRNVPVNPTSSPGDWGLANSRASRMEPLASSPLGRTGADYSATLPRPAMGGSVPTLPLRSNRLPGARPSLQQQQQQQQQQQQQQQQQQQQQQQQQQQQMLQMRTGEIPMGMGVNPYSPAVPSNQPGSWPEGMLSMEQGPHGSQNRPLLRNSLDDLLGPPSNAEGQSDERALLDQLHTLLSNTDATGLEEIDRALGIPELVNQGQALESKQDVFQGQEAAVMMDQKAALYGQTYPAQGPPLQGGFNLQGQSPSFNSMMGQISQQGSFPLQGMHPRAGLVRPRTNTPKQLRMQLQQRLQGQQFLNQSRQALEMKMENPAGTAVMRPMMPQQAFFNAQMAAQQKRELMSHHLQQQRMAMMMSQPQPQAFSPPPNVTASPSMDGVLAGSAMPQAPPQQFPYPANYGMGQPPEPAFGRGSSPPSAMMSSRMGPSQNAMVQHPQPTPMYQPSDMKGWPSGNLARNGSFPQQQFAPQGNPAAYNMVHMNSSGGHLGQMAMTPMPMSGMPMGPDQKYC
E coli growth-1: blocks Escherichia coli growth. OD600, 23 h; stronger effect = lower value. OD600 absorbance (no concentration beside the values). 330,000 compounds, 0.21% hits. AID 1053175;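 active means OD600 absorbance below the run mean of sample wells minus 3.6 SD, in any replicate, cut at about 0.56 in these data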
phage Ecoli inh: E. coli growth loss with phage present. inhibition, % at 11.9 µM. growth absorbance. 360,000 compounds, 0.26% hits; in the data active means inhibition above about 11%
E coli growth-2: bacterial growth inhibition, counter-screen for AddAB inhibitors. E. coli V3065 growth, OD600 absorbance, 18 h. 330,000 compounds, 0.27% hits. AID 449728. inhibition, % at 11.9 µM;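 active means inhibition above the campaign's mean inhibition across all tested compounds plus 3 SD, cut at about 9.9% in these data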;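 further: uninfected addAB+ strain grown without phage in ampicillin broth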
Tat transport: blocks Tat-dependent protein export in E. coli; E. coli MC4100 TorA-mCherry Tat export, fluorescence; inhibition, % at 10 µM; 340,000 compounds, 0.036% hits; AID 488895;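 active means mean replicate inhibition at least 50% and at least half of replicates individually reaching 50%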;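 further: exported cargo escapes ClpAP degradation while cytoplasmic cargo is degraded and loses fluorescence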
AddAB inh: less growth of phage-infected E. coli with AddAB; E. coli expressing H. pylori AddAB, absorbance growth; inhibition, % at 11.9 µM; 330,000 compounds, 0.29% hits; AID 435030; in the data active means inhibition above about 12%
RecBCD conf: growth loss of phage-infected V66 E. coli, RecBCD confirmation screen. E. coli V66 + T4 2- phage, growth OD. inhibition, % at 11.9 µM. 890 compounds, 45% hits. shares compounds with phage Ecoli inh;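 active means mean inhibition over triplicates exceeding the hit threshold derived in the original primary screen, cut at about 11% in these data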
Ecoli viability: counter-screen for RecBCD inhibitors: inhibitors of bacterial viability; E. coli viability, absorbance (OD) growth; AID 651983; 890 compounds, 29% hits; shares compounds with phage Ecoli inh; inhibition, % at 11.9 µM; in the data active means inhibition above about 20%;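 further: E. coli strain V66 grown with compound alone and no phage infection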
AddAB phage OD: growth loss of phage-infected AddAB E. coli, RecBCD counter-screen. shares compounds with phage Ecoli inh. E. coli expressing H. pylori AddAB + T4 phage, OD growth; gene 2 mutant T4, recBCD-deleted host. inhibition, % at 11.9 µM. 890 compounds, 45% hits. AID 651984;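 active means mean inhibition above the solvent-only control wells' mean plus 3 SD, cut at about 22% in these data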;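 further: higher means less bacterial growth from phage killing when AddAB is blocked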
Large screens that a line does not name were inactive (follow-up assays come after a bar, where shown).

COc1cccc(/C=N/NC(=O)c2cc(-c3cccn3C)n[nH]2)c1O	phage Ecoli inh 12 (no result: E coli growth-1) | RecBCD conf inactive | Ecoli viability inactive | AddAB phage OD inactive
N#C/C(=N\Nc1ccc(Cl)cc1)C(N)=S	none (no result: E coli growth-1)
Cc1[nH]c2ccccc2c1C(=O)C(=O)NCCc1ccc(S(N)(=O)=O)cc1	none
COC(=O)[C@@]12CCCCN1C(c1ccc(-c3ccc(Cl)c(Cl)c3)cc1)C1C(=O)N(C)C(=O)C12 (stereo partly specified)	none (no result: pCIP destab, phage Ecoli inh, E coli growth-2, Tat transport, AddAB inh)
Cc1cc(C(=O)N(C2CCCCC2)C2CCCCC2)no1	phage Ecoli inh 12 | RecBCD conf inactive | Ecoli viability inactive | AddAB phage OD inactive
Nc1nnc(-c2ccc([N+](=O)[O-])o2)s1	E coli growth-1 0.069, phage Ecoli inh 92 (no result: pCIP destab, E coli growth-2, AddAB inh) | RecBCD conf 100 | Ecoli viability 102 | AddAB phage OD 100
CCOc1ccc(OCC(=O)N2CCC3(CC2)CC(=O)c2ccccc2O3)cc1	none (no result: pCIP destab)
FC(F)(F)c1cccc(NC(=S)NCc2ccc(Cl)cc2)c1	phage Ecoli inh 13 | RecBCD conf inactive | Ecoli viability inactive | AddAB phage OD inactive
CCOc1cccc(C=NNC(=S)Nc2ccccc2[N+](=O)[O-])c1O	none (no result: pCIP destab, phage Ecoli inh, E coli growth-2, Tat transport, AddAB inh)
CN(C)C(=O)N1CCC(C(=O)NCc2ccc(F)cc2)CC1	phage Ecoli inh 46 | RecBCD conf inactive | Ecoli viability inactive | AddAB phage OD inactive
O=c1[nH]nc(-c2ccc([N+](=O)[O-])o2)c(=O)[nH]1	E coli growth-1 0.52, phage Ecoli inh 22 (no result: pCIP destab, E coli growth-2, AddAB inh) | RecBCD conf 16 | Ecoli viability inactive | AddAB phage OD 91
CCOC(=O)C(=CNc1ccccc1N1CCOCC1)C(=O)OCC	none
Cc1ccc(Oc2nc3ccccc3n3cccc23)cc1	none
C=C(C)CNC(=O)C1CCC(=O)N(CCCc2ccccc2)C1 (stereo unspecified)	phage Ecoli inh 30 (no result: pCIP destab, E coli growth-1) | RecBCD conf inactive | Ecoli viability inactive | AddAB phage OD inactive
CN1CCN(C(=O)/C=C/c2ccc([N+](=O)[O-])o2)CC1	E coli growth-1 0.43, phage Ecoli inh 17 (no result: E coli growth-2, AddAB inh) | RecBCD conf 12 | Ecoli viability inactive | AddAB phage OD 82
NC(=S)NN=Cc1nccc2c(N)cccc12	phage Ecoli inh 23 (no result: pCIP destab, E coli growth-1, E coli growth-2, Tat transport, AddAB inh) | RecBCD conf 32 | Ecoli viability 39 | AddAB phage OD 35
O=S(=O)(c1ccc(Cl)nc1)N1CCc2ccccc21	phage Ecoli inh 95 | RecBCD conf inactive | Ecoli viability inactive | AddAB phage OD inactive
CCN(C(C)=O)c1cnc(C=NNC(N)=S)c2ccccc12	phage Ecoli inh 20 (no result: pCIP destab, E coli growth-1, E coli growth-2, AddAB inh) | RecBCD conf 15 | Ecoli viability inactive | AddAB phage OD 32
Cc1ccc(C(=O)Cn2c(=N)n(N)c3ccccc32)cc1	phage Ecoli inh 82 | RecBCD conf inactive | Ecoli viability inactive | AddAB phage OD inactive
CC1=CC2C(C(O)CC3(C)C2CC(C)C32OCOC23COCO3)C2(C)C/C(=C\O)C(=O)C=C12 (stereo unspecified)	none (no result: pCIP destab, E coli growth-1, E coli growth-2, AddAB inh)
Fc1ccccc1CNC(=S)Nc1cccc(C(F)(F)F)c1	phage Ecoli inh 11 | RecBCD conf inactive | Ecoli viability inactive | AddAB phage OD inactive
CCCC(=O)Nc1ccc(C(=O)NN=Cc2ccc([N+](=O)[O-])o2)cc1	none (no result: pCIP destab, phage Ecoli inh, E coli growth-2, Tat transport, AddAB inh)
CC(=O)c1ccc(NS(=O)(=O)c2ccc(N)cc2)cc1	none
C[n+]1c2n(c3ccccc31)N=C(c1ccccc1)CS2	none
Cc1ccc(-c2cnc(NCc3cc4c(cc3[N+](=O)[O-])OCO4)n2C)cc1C	phage Ecoli inh 11 | RecBCD conf inactive | Ecoli viability inactive | AddAB phage OD inactive
Cc1c(Cl)cccc1NC(=S)NCc1ccc(F)cc1	none
CC(C)CNC(=S)NC(=O)c1csc([N+](=O)[O-])c1	none
O=C(Nc1ccnc(-c2cccnc2)n1)c1cccs1	none
COC(=O)c1ccc(C23CC4(C2)C(CN(CC2CCCCC2)C4c2ccccc2)C3c2ccc(C(F)(F)F)cc2)cc1 (stereo unspecified)	none (no result: pCIP destab, phage Ecoli inh, E coli growth-2, Tat transport, AddAB inh)
